In PubChem BioAssay (NCI):
The panel holds about 83,000 compounds, 20% with a hit somewhere; the sample as a whole holds those more often.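 Interpretation: 100, growth as untreated; towards 0, rising growth inhibition; 0, no net growth; 0 to -100, cell death. Compounds scoring below 10 were considered active.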 Values without a mark were called inactive. Activity calls are given as the source filed them.

Legend:
Assay in all cases: NCI-60 one-dose screen, 48 h (100 = growth as untreated, 0 = no growth, -100 = all killed)
Settings in all cases: 10 µM unless noted
[1] = system: HCT-15 colon
[2] = system: HT29 colon
[3] = system: SNB-75 CNS
[4] = system: SNB-19 CNS
[5] = system: U251 CNS
[6] = system: SK-MEL-5 melanoma
[7] = system: UACC-62 melanoma
[8] = system: LOX IMVI melanoma
[9] = system: SK-MEL-28 melanoma
[10] = system: PC-3 prostate

| Structure (SMILES) | growth [1] | growth [2] [%] | growth [3] | growth [4] | growth [5] | growth [6] | growth [7] | growth [8] | growth [9] | growth [10] |
| --- | --- | --- | --- | --- | --- | --- | --- | --- | --- | --- |
| Clc1ccc(Nc2nnc(-c3c[nH]c4ccccc34)o2)cc1 | 40.4% | 88.6 | 59.5% | 85.5% | 76.4% | 87.6% | 65.4% | 58.1% | 91.1% |  |
| Cc1ccc(C2CC(c3ccc(S(=O)(=O)NCCNc4nc(N(C)C)nc(N5CCOCC5)n4)cc3)=Nc3c(N)nc(N)nc3N2)cc1 (stereo unspecified) | 44.5% | 17.9 | 59.5% | 57.3% | 50.6% | 34.5% | 71.1% | 17.7% | 71.1% |  |
| Clc1ccc(-c2nc3ccc(-c4nnc(SCc5ccccc5)o4)cc3[nH]2)cc1 | -28.9% (active) | 41.5 | 40.4% | 27% | -8.55% (active) | 20.9% | 37.7% | 4.07% (active) | 58.3% |  |
| N#Cc1cc(-c2ccc3ncnc(N4CCc5cc(F)c(Cl)cc54)c3c2)cnc1N | 23.3% | 34.2 | 24.9% | 57.9% | 57% | 55.9% | 56.7% | 28.4% |  |  |
| Cc1ccccc1NC(=O)c1cccc(NC(=O)CCl)c1 | 43.5% | 35.6 | 53.9% | 72.7% | -53.1% (active) | 44.2% | 24.4% | -47.5% (active) | 71.1% |  |
| COc1cccc(-c2ccc(/C=N/NC(=O)c3[nH]c4ccc(Br)cc4c3-c3ccccc3)s2)c1 | 3.37% (active) |  | 36.8% | 11.7% | -23% (active) | -60.9% (active) | -17.1% (active) | 4.04% (active) | 8.82% (active) | 23.7% |
| COc1cc(NC(=O)C(C)C)ccc1C(=O)NC(=S)Nc1ccc(S(N)(=O)=O)cc1 | 108% |  | 95.5% | 80.8% | 72% | 114% | 96.2% | 102% | 114% | 115% |
| C[C@H]1[C@@H](CC(=O)N[C@@H](Cc2coc3ccccc23)B(O)O)O[C@@H]2OC3(C)CC[C@H]4[C@H](C)CC[C@@H]1[C@@]24O3 | -51.7% (active) |  | -19% (active) | 35% | 25.2% | -83.4% (active) | -75.8% (active) | -72.7% (active) | 5.12% (active) | 28.5% |
| CCN(C(=O)CN1C(=O)/C(=C/c2ccco2)SC1=S)C1CCS(=O)(=O)C1 (stereo unspecified) | 88.8% |  | 75.3% | 91.8% | 104% | 91.9% | 92.6% | 90.6% | 98% | 109% |
| CCCn1c(NC(=O)c2cccc(C(N)=O)c2)nc2ccc(CN3CCCCC3)cc21 | 67.1% |  | 128% | 111% | 106% | 102% | 113% | 93.4% |  | 63.2% |
| CC(C)(C)c1cc(-c2cc(-c3ccccc3)[nH]c(=O)c2C#N)cc(C(C)(C)C)c1 | 56.6% |  | -32% (active) | 25.7% | -22% (active) | 74.5% | 68.3% | 49.2% | 78.5% | 53.3% |
| Cc1ccc(Nc2nnc(-c3c[nH]c4ccccc34)o2)c(C)c1 | 8.92% (active) |  | 27.3% | 31.3% | 5.02% (active) | 6.62% (active) | 7.3% (active) | 1.68% (active) | 54.5% | 28.7% |
| COc1ccc(C(=O)NNC(=O)CSc2nc3sc4c(c3c(=O)n2-c2ccc(Cl)cc2)CCCC4)cc1 | 76.3% |  | 44.5% | 63.3% | 42.3% | 46.8% | 26.1% | 55.5% | 72.5% | 80.6% |
| NC(=O)c1ccc(-c2ccc3ncnc(N4CCc5cc(F)c(Cl)cc54)c3c2)cn1 | 59.9% |  | 106% | 74.3% | 87.4% | 76.2% | 71.8% | 57% | 91.7% | 50.8% |
| COc1ccc2c(c1)C(Sc1ccc(Br)cc1)c1c(nc(N)c(C#N)c1N)O2 (stereo unspecified) | 76.3% |  | 80.4% | 80.6% | 77.2% | 85.6% | 76.4% | 16.7% | 104% | 48.2% |
| C#CCN(C)CCCOc1ccc(N(CC)C(=O)c2cc(C(C)C)c(O)cc2O)cc1Cl | -52.8% (active) |  | -1.15% (active) | 11.2% | 1.31% (active) | -95.9% (active) | -66% (active) | -95.4% (active) | 5.69% (active) | 12.6% |
| CCC(=O)c1cc(C(=O)OC)c2ccc3c4ccccc4ccc3n12 | 91.4% |  | 47% | 66.9% | 21.9% | 93.8% | 89.6% | 77.9% | 99.6% | 92.6% |
| O=C(c1ccc(Cl)cc1)C1[C@H](c2ccccc2Cl)[C@@H](c2ccccc2)NC12C(=O)Nc1ccc(Br)cc12 (stereo partly specified) | -83.8% (active) |  | -28.7% (active) | -54.6% (active) | -71.6% (active) | -95.5% (active) | -86.2% (active) | -100% (active) | -95.4% (active) | -27.9% (active) |
| CCOc1ccccc1[C@H]1C(C(=O)c2ccc(Cl)cc2)C2(N[C@@H]1c1ccccc1)C(=O)Nc1ccccc12 (stereo partly specified) | 7.49% (active) |  | 46.9% | 27% | 29.9% | -90.7% (active) | -4.32% (active) | -48.1% (active) | 40.8% | 7.19% (active) |
| O=C(Cc1c(-c2cccc([N+](=O)[O-])c2)n(-c2ncnc3c2c(-c2ccccc2)c(-c2ccccc2)n3Cc2ccccc2)[nH]c1=O)c1ccc(Cl)c(Cl)c1 | 62.3% |  | 46.1% | 25.9% | 26.4% | -10.2% (active) | 14% | 15.7% | 46.3% | 30.7% |
| COc1ccc(/C=C/c2nc3ccccc3n3c(-c4cccc([N+](=O)[O-])c4)nnc23)cc1 | -80.7% (active) |  | -2.16% (active) | 15% | -64.5% (active) | -95.4% (active) | -83.1% (active) | -77.3% (active) | -47.1% (active) | 5.23% (active) |
| COc1cc(CNC(=O)C[C@H](C)CCC=C(C)C)ccc1OCc1cn(-c2ccc(Cl)c(Cl)c2)nn1 | 29.4% |  | 47.2% | 81.3% | 48.2% | 71.9% | 69.3% | 50.6% | 89.3% | 65.9% |
| O=C(/C=C1\C(=O)N(Cc2ccccc2)c2ccccc21)c1cc2ccccc2oc1=O | 31.8% |  | 88% | 102% | 98.4% | 90.2% | 79.5% | 85.2% | 92.1% | 90.7% |
| O=c1ccc(Cn2c(C(F)(F)F)cc3c(Cl)ncnc32)c[nH]1 | 0.0667% (active) |  | 13.1% | 47.4% | 98.5% | 6.31% (active) | 19.3% | -61.8% (active) | 40.8% | 78.4% |
| CCCCCCCCc1cccc(CC(=O)Nc2ccc(C)cc2C(=O)O)c1 | 13.2% [25 µM] |  | 74.1% [25 µM] | 50.9% [25 µM] | 38.2% [25 µM] | 36.5% [25 µM] | 49.4% [25 µM] | 3.4% [25 µM] (active) | 65.5% [25 µM] | 46.8% [25 µM] |
| O=C(NNC(=O)c1ccc(OCc2nc3ccc(Cl)cc3[nH]2)cc1)Nc1ccc(Cl)c(C(F)(F)F)c1 | 97.6% |  | 59.8% | 61.1% | 30.7% | 70.4% | 61.4% | 48.2% | 52.8% | 33.3% |
| Cc1cc(=O)oc2cc(OCC(O)CNN3C(=O)c4cccc5c(N6CCN(C)CC6)ccc(c45)C3=O)ccc12 (stereo unspecified) | 91% |  | 82.4% | 96.2% | 103% | 102% | 79.2% | 71% | -17.3% (active) | 105% |
